Hits are enriched below; roughly 3.4% of the tested compounds scored in any of these assays.
TEAD-YAP block = TEAD-YAP interaction inhibition; HEK-TIYL cells, TEAD-Gal4/YAP UAS-luciferase luminescence; inhibition, % at 9.12 µM; 640,000 compounds, 1.4% hits; AID 1259422; in the data active = inhibition above about 32%
GPR151 ag = activates the human receptor GPR151 | Q8TDV0 | PathHunter beta-arrestin GPR151 cells, luminescence | activation, % at 11.2 µM | AID 1508602 | 650,000 compounds, 1% hits; in the data active = activation above about 4.9%
FBW7 activator = activators of human E3 ligase FBW7; AlphaScreen FBW7–phospho-cyclin E peptide binding, activator screen; normalized activity (activation), % at 26.1 µM; 650,000 compounds, 0.13% hits; AID 1259310; in the data active = normalized activity above about 1.9%;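 note: purified mutant Fbw7 with reduced substrate affinity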
MITF primary = human MITF inhibition, primary screen; AlphaScreen MITF homodimerization, bead proximity signal; inhibition, % at 2.6 µM; 650,000 compounds, 0.91% hits; AID 1259374; in the data active = inhibition above about 50%
Target sequence (O75030 whole entry, looked up): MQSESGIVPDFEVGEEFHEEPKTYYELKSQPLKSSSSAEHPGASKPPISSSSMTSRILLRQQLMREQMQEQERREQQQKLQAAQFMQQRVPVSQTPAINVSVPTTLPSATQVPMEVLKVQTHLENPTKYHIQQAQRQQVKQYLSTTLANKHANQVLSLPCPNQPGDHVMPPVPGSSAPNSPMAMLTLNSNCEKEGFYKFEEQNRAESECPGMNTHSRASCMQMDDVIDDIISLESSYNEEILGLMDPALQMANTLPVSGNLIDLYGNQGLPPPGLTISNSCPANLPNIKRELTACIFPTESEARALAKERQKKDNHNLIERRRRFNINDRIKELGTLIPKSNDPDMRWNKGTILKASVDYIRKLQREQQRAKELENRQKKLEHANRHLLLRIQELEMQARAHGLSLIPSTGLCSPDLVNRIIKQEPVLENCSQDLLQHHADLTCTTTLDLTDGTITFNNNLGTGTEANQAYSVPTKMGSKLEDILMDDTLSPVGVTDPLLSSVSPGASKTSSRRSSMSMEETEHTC
GPR151 confirm = human GPR151 activation, confirmation screen | GPR151 PathHunter beta-arrestin cells, luminescence, 90 min; % of EA-reagent control over plate median | activation, % at 11.2 µM | AID 1508609 | shares compounds with GPR151 ag | 6,700 tested, under 10 active;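 active = mean percent activation across replicates above the confirmation screen cutoff of 4.91%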
GPR119 counter = counter-screen for GPR151 activators: effect on human GPR119; shares compounds with GPR151 ag; activation, % at 11.2 µM; 6,700 compounds, 0.3% hits; GPR119 PathHunter beta-arrestin cells, luminescence, 90 min; 0 = compound-well median, 100 = enzyme-acceptor control;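 active = mean percent activation in the counterscreen above 29.09%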;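 note: counterscreen on off-target GPR119 to flag nonselective hits from the GPR151 activator screen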
Of the large screens only hits and unclear results are named; the others gave an inactive call (follow-up assays come after a bar, where shown).

COc1ccc(C2C(C(=O)OC(C)C)=C(C)NC3=C2C(=O)CC(C)(C)C3)c(OC)c1OC (stereo not given)	none
COc1ccccc1N1CCN(C(=O)CSc2nc3ccccc3[nH]2)CC1	GPR151 ag 6.0 | GPR151 confirm inactive | GPR119 counter inactive
CC(=O)N1CN(Cc2ccccc2)Cc2c1sc1c2CCCC1	GPR151 ag 5.5 | GPR151 confirm inactive | GPR119 counter inactive
O=C(N/N=C\c1ccc(F)cc1)c1ccccn1	none
CCCN(CCC)CCCNC(=O)c1nn(-c2ccc(OCC)cc2)c(=O)c2ccccc12	GPR151 ag 8.8 | GPR151 confirm inactive | GPR119 counter inactive
CCOC(=O)C1=C(C)N(c2ccc(Br)cc2)C(=O)/C1=C\c1ccc(C(=O)OC)cc1	GPR151 ag 16 | GPR151 confirm inactive | GPR119 counter inactive
CC(C)c1ccc(NC(=O)C(c2ccc3c(c2)OCO3)N(Cc2ccccc2)c2ccccc2)cc1 (stereo not given)	GPR151 ag 5.7 | GPR151 confirm inactive | GPR119 counter inactive
Cc1ccc(NC(=O)CC2Sc3ccccc3NC2=O)c(C)c1 (stereo not given)	none
CCc1nnc(NC(=O)/C=C/c2ccco2)s1	none
Cc1cccc(OCC(=O)Nc2cccc(O)c2)c1	GPR151 ag 5.9 | GPR151 confirm inactive | GPR119 counter inactive
COc1ccc(-c2nc(NCCc3ccc(O)cc3)c3ncn(-c4ccccc4)c3n2)cc1	none
CC1CCN(CC(=O)Nc2ccc(Br)cc2)CC1	none
COc1ccc(/C=N\NC(=O)c2ccc([N+](=O)[O-])cc2)cc1Cl	GPR151 ag 6.5 | GPR151 confirm inactive | GPR119 counter inactive
O=C(N/N=C/c1ccc(O)cc1)c1cc(-c2ccc(Br)cc2)n[nH]1	none
O=C(Nc1ccccc1C(=O)c1ccccc1)c1ccc(Nc2nc(-c3ccccc3)c3cc(Cl)ccc3n2)cc1	GPR151 ag 8.5 | GPR151 confirm inactive | GPR119 counter inactive
COC(=O)c1cc2sc(Cl)cc2n1C	none
Cc1ccc(OCC(=O)Nc2ccc(Br)cn2)c(C)c1	GPR151 ag 8.3 | GPR151 confirm inactive | GPR119 counter inactive
Cc1c(Cl)cccc1NC(=O)C(=O)NCC(O)c1ccccc1 (stereo not given)	GPR151 ag 7.3 | GPR151 confirm inactive | GPR119 counter inactive
COc1cccc(-c2n[nH]c(=S)n2Cc2ccco2)c1OC	GPR151 ag 9.1 | GPR151 confirm inactive | GPR119 counter inactive
CCCC(=O)N(c1ccc2oc(C)c(C(=O)OCC)c2c1)S(=O)(=O)c1ccc2ccccc2c1	none
CN1CCN(c2nc(NC3CCCCC3)c3ccccc3n2)CC1	GPR151 ag 11.8 | GPR151 confirm inactive | GPR119 counter inactive
O=C(Nc1ncc(Cc2cccc(C(F)(F)F)c2)s1)c1cccc([N+](=O)[O-])c1	GPR151 ag 5.1 | GPR151 confirm inactive | GPR119 counter inactive
CC(C)n1c(Nc2ccc3ncccc3c2)nc2c(NCCc3ccc(O)cc3)ncnc21	GPR151 ag 5.1 | GPR151 confirm inactive | GPR119 counter inactive
CS(=O)(=O)NCC(c1ccc2c(c1)OCO2)N1CCOCC1 (stereo not given)	none
COc1cccc(CC2(CCC(=O)N3CCCC(C(=O)c4cccnc4)C3)CCC(=O)N2)c1 (stereo not given)	none
O=C(Nc1ccccc1Cl)c1csc(-n2cccc2)n1	GPR151 ag 5.7 | GPR151 confirm inactive | GPR119 counter inactive
O=C1C2CC=CCC2C(=O)N1CC(=O)N1N=C(c2ccc(Cl)cc2)CC1c1ccco1 (stereo not given)	GPR151 ag 6.6 | GPR151 confirm inactive | GPR119 counter inactive
COC(=O)/C(N=Nc1ccc2c(c1)OCO2)=C(\C)O	none
CC[C@H](Cn1nnn(-c2ccccc2)c1=O)NC(=O)c1ccco1	none
CC1=NNC(=O)C1CCc1ccncc1 (stereo not given)	none
CN(C)S(=O)(=O)N1CCN(Cc2nnnn2-c2cccc(F)c2)CC1	none
COc1ccccc1OCCC(=O)OCC(=O)Nc1ccc(F)cc1F	none
COc1ccc(NC(=O)CCC2CCCCC2)c([N+](=O)[O-])c1	GPR151 ag 6.5 | GPR151 confirm inactive | GPR119 counter inactive
CSC1=C(C#N)C(c2ccc3c(c2)OCO3)CC(=O)N1 (stereo not given)	GPR151 ag 5.1 | GPR151 confirm inactive | GPR119 counter inactive
COCCn1nnnc1C(c1ccccc1OC)N1CCN(c2cccc(Cl)c2)CC1 (stereo not given)	none

Compound activity as filed in PubChem BioAssay.
